The campaign covered roughly 1,700 compounds. About 65 (4%) were called active. Not all results are given here. Unmarked numbers belong to inactive results. Cut-off read from the data, not from the text of the source: active = Nile Red retention ratio vs DMSO above about 190%; inactive = the rest.
Each molecule was assayed on Candida albicans drug resistance protein 2 (Cdr2) efflux pump, expressed in S. cerevisiae (assay: Cdr2 pump blockade via Nile Red retention – S. cerevisiae AD/CaCDR2, flow cytometry, cherry pick 1, singleplex, confirmation (AID 588520;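 note: higher ratio means more blocking of Cdr2 efflux of the dye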)). Details: at 10 µM, active compounds read high.
For `COc1ccc(-c2sc3ccccc3c2-c2ccc(OCCN3CCOCC3)cc2)cc1`, the Nile Red retention ratio vs DMSO was 101%.
`CC1CCc2c(sc(NC(=O)c3ccc(Cn4cc(Br)cn4)o3)c2C(N)=O)C1` (centres undefined) gave a Nile Red retention ratio vs DMSO of 108%.
`CCCCCC(=O)Nc1ccc(C(=O)N/N=C/c2ccc([N+](=O)[O-])cc2)cc1` showed a Nile Red retention ratio vs DMSO of 105%.
For `O=C(Cc1ccccc1)NCC1OCCc2ccccc21` (centres undefined), the Nile Red retention ratio vs DMSO was 117%.
In the case of `C=CCC[C@@H](Cc1ccc(F)cc1)C(=O)OC[C@H](Cc1c[nH]c2ccccc12)NC(=O)[C@@H](CC=C)CC(=O)N(CCO)Cc1ccccc1`, the Nile Red retention ratio vs DMSO is reported as 123%.
`O=S(=O)(c1ccccc1)N1CCc2ccccc21` showed a Nile Red retention ratio vs DMSO of 83.1%.
In the case of `CCNC(=O)c1c(O)c2cccc3c2n(c1=O)CC3`, the Nile Red retention ratio vs DMSO is reported as 107%.
Molecule `Cc1ccc(OCc2cc(C(=O)N(C)CCc3ccccc3)no2)cc1C` has a Nile Red retention ratio vs DMSO of 97.7%.
`Cc1ccc2c(c1)NC(=O)[C@@]1(C)[C@@H](c3ccccc3)[C@H]3COc4ccc(Cl)cc4[C@@H]3N1C2=O` gave a Nile Red retention ratio vs DMSO of 102%.
Molecule `CCc1ccc(NC(=O)Cn2ncn3c(cc4ccccc43)c2=O)cc1` has a Nile Red retention ratio vs DMSO of 101%.
For `CCn1c(/C=C/c2ccc([N+](=O)[O-])o2)nc2ccccc2c1=O`, the Nile Red retention ratio vs DMSO was 212% (active).
Molecule `O=C(Cc1ccc(Br)cc1)N1CCN(c2ccccn2)CC1` has a Nile Red retention ratio vs DMSO of 85.2%.
`Cc1ccc(/C=C(\C#N)C(=O)Nc2cccc3ncccc23)o1` showed a Nile Red retention ratio vs DMSO of 93%.
With `CSCCC(NC(=O)COc1ccccc1)C(=O)OCCOc1ccc(Br)cc1` (centres undefined) the Nile Red retention ratio vs DMSO was 91.4%.
`CC(/C=N/NC(=O)c1cc(-c2ccc3ccccc3c2)n[nH]1)=C\c1ccco1` showed a Nile Red retention ratio vs DMSO of 95.4%.
`CCOc1ccccc1/C=c1\sc2nc(-c3ccco3)nn2c1=O` gave a Nile Red retention ratio vs DMSO of 116%.
For `COc1ccccc1/C=C/C=N/n1c(-c2ccc(Cl)cc2Cl)n[nH]c1=S`, the Nile Red retention ratio vs DMSO was 119%.
`CC(C)C(=O)N1CCC2(CC1)Oc1ccc(F)cc1C(=O)C21CC(c2ccccc2)=NO1` (centres undefined) gave a Nile Red retention ratio vs DMSO of 102%.
With `COc1ccc2[nH]c3c(C)c4cc[n+](C)cc4c(C)c3c2c1` the Nile Red retention ratio vs DMSO was 97.2%.
`CC12CCC(C(=O)N(c3cccc(Cl)c3)C1=O)C2(C)C` (centres undefined) was tested, and the Nile Red retention ratio vs DMSO was 110%.
For `CCOC(=O)c1c(NC(=S)NC(=O)c2ccco2)sc2c1CCCC2`, the Nile Red retention ratio vs DMSO was 95.4%.
In the case of `CCCCN1C(=O)/C(=C/C=C2/C=Cc3ccccc3N2CC)SC1=S`, the Nile Red retention ratio vs DMSO is reported as 108%.
`Cc1cc(C(=O)Nc2ccc(C)c(S(=O)(=O)N3CCOCC3)c2)c2ccccc2n1` showed a Nile Red retention ratio vs DMSO of 83.1%.
`Cc1cc(C)cc(NC(=O)C(OC(=O)c2ccc(O)cc2)c2ccccc2)c1` (centres undefined) was tested, and the Nile Red retention ratio vs DMSO was 101%.
In the case of `Cc1c(CCOC(=O)CC23CC4CC(CC(C)(C4)C2)C3)sc[n+]1Cc1ccc([N+](=O)[O-])cc1`, the Nile Red retention ratio vs DMSO is reported as 821% (active).
For `Cc1nn(C)cc1N1C(=O)c2cccc3c(N)ccc(c23)C1=O`, the Nile Red retention ratio vs DMSO was 106%.
`CC(/C=C/c1ccccc1)=N\NC(=O)C1CC1(C)c1ccccc1` (centres undefined) gave a Nile Red retention ratio vs DMSO of 94%.
For `COc1ccc(/C=C(\C#N)c2c[nH]c3ccccc23)cc1`, the Nile Red retention ratio vs DMSO was 98.5%.
For `C[n+]1ccc(/C=C/c2c[nH]c3ccccc23)cc1`, the Nile Red retention ratio vs DMSO was 140%.
For `COc1ccc(NC(=S)N2CCc3cc(OC)c(OC)cc3C2)cc1`, the Nile Red retention ratio vs DMSO was 99.3%.
For `CCCc1nc(N2CCN(C)CC2)c2sc(=S)n(-c3ccccc3)c2n1`, the Nile Red retention ratio vs DMSO was 99.6%.
Molecule `Cc1ccc(Cn2c(C)nc3c(c2=O)c2nc4ccccc4nc2n3Cc2ccco2)cc1` has a Nile Red retention ratio vs DMSO of 104%.
Molecule `O=C(CCCCCn1c(=O)[nH]c2ccccc2c1=O)NCCc1c[nH]c2ccccc12` has a Nile Red retention ratio vs DMSO of 96.3%.
Molecule `CSCCC(NS(=O)(=O)c1ccc(C)cc1)C(=O)N1CCCC1` (centres undefined) has a Nile Red retention ratio vs DMSO of 89.3%.
For `CN(C)S(=O)(=O)c1cc(C(=O)Nc2ccn(C)n2)c(Cl)cc1Cl`, the Nile Red retention ratio vs DMSO was 99.3%.
In the case of `NNC(=O)COc1ccc(C2SCCS2)cc1`, the Nile Red retention ratio vs DMSO is reported as 98.5%.
`O=C(NCc1ccccc1)C(=O)NCC1OCCN1S(=O)(=O)c1ccc(Br)cc1` (centres undefined) showed a Nile Red retention ratio vs DMSO of 84.8%.
`CCOC(=O)CNC(=O)CSc1nnnn1-c1cc(C)ccc1C` was tested, and the Nile Red retention ratio vs DMSO was 102%.
`O=C(Nc1ccc(NC(=O)c2cccs2)cc1)c1ccc2ccccc2c1` was tested, and the Nile Red retention ratio vs DMSO was 108%.
`O=C(Cn1c(COc2ccccc2)nc2ccccc21)Nc1cc(Cl)c(Cl)cc1Cl` gave a Nile Red retention ratio vs DMSO of 110%.
`Cc1ccc2[nH]c3c(=O)n(CC(=O)NCCc4ccc(Cl)cc4)ncc3c2c1` was tested, and the Nile Red retention ratio vs DMSO was 137%.
With `CC[n+]1cc(C)ccc1/C=C/c1ccc(N(C)C)cc1` the Nile Red retention ratio vs DMSO was 118%.
For `O=C1NC(=O)C2C1C(c1ccc([N+](=O)[O-])cc1)=NN2Cc1ccccc1` (centres undefined), the Nile Red retention ratio vs DMSO was 112%.
For `Cc1nc2c(C(=O)NCc3ccc4c(c3)OCO4)c[nH]n2c(=O)c1Cc1ccccc1F`, the Nile Red retention ratio vs DMSO was 108%.
In the case of `C/C(N)=C(/C#N)C(=O)COC(=O)c1cc(-c2cccc(Br)c2)nc2ccccc12`, the Nile Red retention ratio vs DMSO is reported as 110%.
Molecule `COc1ccc(C(=O)C2CCCN(Cc3cccn3-c3ccccn3)C2)c(C)c1` (centres undefined) has a Nile Red retention ratio vs DMSO of 98.5%.
`CCOc1ccc(/C=C2\SC(=S)N(NC(=O)c3ccncc3)C2=O)cc1OC` showed a Nile Red retention ratio vs DMSO of 105%.
`CCCc1nnc(SCC(=O)Nc2ccc(C(=O)OCC)cc2)o1` gave a Nile Red retention ratio vs DMSO of 133%.
For `COc1ccc(C(=O)NC(=S)Nc2ccc(N3CCCC3)cc2)cc1OC`, the Nile Red retention ratio vs DMSO was 95.1%.
`Cc1cc(/C=N/NC(=O)CC2(C)OCCO2)c(C)n1-c1ccc(Cl)c(Cl)c1` was tested, and the Nile Red retention ratio vs DMSO was 101%.
Work on `CCOc1ccc2nc(Cl)c(C3CC(c4ccccc4)=NN3C(=O)c3cccs3)cc2c1` (centres undefined) yielded a Nile Red retention ratio vs DMSO of 131%.
`CCCCCCCCCCCCCCCC(=O)OC/C=C(C)/C=C/C=C(C)/C=C/C1=C(C)CCCC1(C)C` showed a Nile Red retention ratio vs DMSO of 123%.
`Cc1oc2cc3oc(=O)ccc3cc2c1C` showed a Nile Red retention ratio vs DMSO of 107%.
`CN1CCN(S(=O)(=O)c2ccc(NC(=S)NC(=O)C3CC3)cc2)CC1` was tested, and the Nile Red retention ratio vs DMSO was 103%.
With `COc1ccccc1CSc1ncc(-c2ccc([N+](=O)[O-])cc2)[nH]1` the Nile Red retention ratio vs DMSO was 87.5%.
For `COc1ccc(C(=O)NC2CC(C)(C)Cc3c2cnn3-c2ccccc2)c(OC)c1` (centres undefined), the Nile Red retention ratio vs DMSO was 100%.
In the case of `O=C(/C=C/c1c(Cl)cccc1Cl)NCc1ccccc1`, the Nile Red retention ratio vs DMSO is reported as 102%.
Molecule `CN=C(c1ccccc1)c1c(C)cccc1C` has a Nile Red retention ratio vs DMSO of 107%.
`Cc1ccc(N=C2NC(=O)/C(=C/C=C/c3ccco3)S2)cc1C` was tested, and the Nile Red retention ratio vs DMSO was 114%.
`COc1ccc(C(=O)NC2CCCc3c2cnn3-c2cccc(C)c2C)c(OC)n1` (centres undefined) showed a Nile Red retention ratio vs DMSO of 93.2%.
`COc1ccccc1NC(=O)C1CCCN1S(=O)(=O)c1ccc(Cl)cc1` (centres undefined) was tested, and the Nile Red retention ratio vs DMSO was 99.7%.
Molecule `O=C(OCc1ccc(-c2ccccc2)cc1)c1cccc(O)c1` has a Nile Red retention ratio vs DMSO of 108%.
For `Cc1csc(NC(=O)c2ccc(-c3ccc(Cl)cc3Cl)o2)n1`, the Nile Red retention ratio vs DMSO was 104%.
In the case of `CCCCOc1ccc(C(=O)NCC(=O)OCC(=O)c2c(N)n(C)c(=O)n(C)c2=O)cc1`, the Nile Red retention ratio vs DMSO is reported as 103%.
`COc1cccc(NC(=O)CN(C)C(=O)/C=C/c2cc(OC)ccc2OC)c1` was tested, and the Nile Red retention ratio vs DMSO was 97.5%.
`Cc1nn(C)cc1C(=O)Nc1ccccc1Br` gave a Nile Red retention ratio vs DMSO of 104%.
With `O=C(CNC(=O)c1ccc(-c2ccccc2)cc1)OCc1ccc(Cl)cc1` the Nile Red retention ratio vs DMSO was 120%.
With `CCOc1ccc(C2/C(=C(/O)c3ccc4c(c3)CC(C)O4)C(=O)C(=O)N2CCCn2ccnc2)cc1` (centres undefined) the Nile Red retention ratio vs DMSO was 94.1%.
`Cc1ccc(Cn2nnc3c(=O)[nH]c(C4CCN(S(=O)(=O)/C=C/c5ccccc5)CC4)nc32)cc1` was tested, and the Nile Red retention ratio vs DMSO was 93%.
With `O=C(CSc1nnc(-c2cccnc2)n1Cc1ccco1)c1ccc(Cl)c(Cl)c1` the Nile Red retention ratio vs DMSO was 107%.
In the case of `Cc1cccc(NC(=O)COc2ccccc2C)n1`, the Nile Red retention ratio vs DMSO is reported as 95.6%.
In the case of `COc1ccc(S(=O)(=O)N2CCOC2CNC(=O)C(=O)NCc2ccc(F)cc2)cc1` (centres undefined), the Nile Red retention ratio vs DMSO is reported as 114%.
In the case of `CCNc1c(NS(=O)(=O)c2ccc(C3CCCCC3)cc2)c(=O)oc2ccccc12`, the Nile Red retention ratio vs DMSO is reported as 98.7%.
`O=C(CN1C(=O)C2C3CCC(C3)C2C1=O)Oc1ccc2ccccc2c1` (centres undefined) gave a Nile Red retention ratio vs DMSO of 105%.

Source: PubChem BioAssay AID588520 (NMMLSC, 2011)
